Results taken from publication PMC9911399, “Two distinct binding modes provide the RNA-binding protein RbFox with extraordinary sequence specificity”.
Where a chain is given by its changes, count along the chain named. In all, about 16,000 sequences were measured (“ka relative to ugcaugu”: median about 0.0091, highest 2% from about 0.032 on). The full list was thinned out, with the highest values kept by preference.

T1: RBFOX1 RRM (Homo sapiens, UniProt Q9NWB1 109-208)
T1 sequence: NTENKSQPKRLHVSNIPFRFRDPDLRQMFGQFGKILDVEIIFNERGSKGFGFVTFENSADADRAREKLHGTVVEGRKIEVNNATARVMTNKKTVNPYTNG

B1: CGGAACU (DNA:RNA)
RNA: GGGAGACCGGAAUUCAGAUUGUCCCGGAACUUUAAAUCCCGUCGUAGCCACCA
DNA 1: CAATCTGAATTCCGGTCTCCC
DNA 2: TGGTGGCTACGACGGGATT
B2: CGGGAGC (DNA:RNA)
RNA: B1 RNA with A28G, C30G, U31C
DNA 1: CAATCTGAATTCCGGTCTCCC
DNA 2: TGGTGGCTACGACGGGATT
B3: GGGGAGC (DNA:RNA)
RNA: B1 RNA with C25G, A28G, C30G, U31C
DNA 1: CAATCTGAATTCCGGTCTCCC
DNA 2: TGGTGGCTACGACGGGATT
B4: CGGAAGC (DNA:RNA)
RNA: B1 RNA with C30G, U31C
DNA 1: CAATCTGAATTCCGGTCTCCC
DNA 2: TGGTGGCTACGACGGGATT
B5: GGAAGCU (DNA:RNA)
RNA: B1 RNA with C25G, G27A, A29G
DNA 1: CAATCTGAATTCCGGTCTCCC
DNA 2: TGGTGGCTACGACGGGATT
B6: GGGAAGC (DNA:RNA)
RNA: B1 RNA with C25G, C30G, U31C
DNA 1: CAATCTGAATTCCGGTCTCCC
DNA 2: TGGTGGCTACGACGGGATT
B7: CGGAGCU (DNA:RNA)
RNA: B1 RNA with A29G
DNA 1: CAATCTGAATTCCGGTCTCCC
DNA 2: TGGTGGCTACGACGGGATT
B8: GGGAACU (DNA:RNA)
RNA: B1 RNA with C25G
DNA 1: CAATCTGAATTCCGGTCTCCC
DNA 2: TGGTGGCTACGACGGGATT
B9: GGGAGCU (DNA:RNA)
RNA: B1 RNA with C25G, A29G
DNA 1: CAATCTGAATTCCGGTCTCCC
DNA 2: TGGTGGCTACGACGGGATT
B10: GGAGCUU (DNA:RNA)
RNA: B1 RNA with C25G, G27A, A28G, A29C, C30U
DNA 1: CAATCTGAATTCCGGTCTCCC
DNA 2: TGGTGGCTACGACGGGATT
B11: GGAGAGC (DNA:RNA)
RNA: B1 RNA with C25G, G27A, A28G, C30G, U31C
DNA 1: CAATCTGAATTCCGGTCTCCC
DNA 2: TGGTGGCTACGACGGGATT
B12: GGAACUU (DNA:RNA)
RNA: B1 RNA with C25G, G27A, A29C, C30U
DNA 1: CAATCTGAATTCCGGTCTCCC
DNA 2: TGGTGGCTACGACGGGATT

Target: T1, RBFOX1 RRM
Experiment: EMSA; HiTS-Eq, 1 nM pool, 10 min; buffer printed only for the single-RNA assays: 10 mM Tris pH 7.5, 150 mM NaCl, 3.4 mM EDTA, 0.001% NP-40, 30 C
Details: tags: His6 N-terminal (pET28a); label: 5' 32P
In short: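 Purified wild-type or mutant RbFox RRM at increasing concentrations was equilibrated with 1 nM of 5′-radiolabelled RNA carrying 7 randomized nucleotides for 10 min in 50 µL. Unbound RNA was separated by 8% native PAGE and sequenced. Relative association constants came from read-count changes of each RNA species compared with the control reaction, normalised to the cognate motif.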

Binder	binding signal
B1	0.0254 KA relative to UGCAUGU
B2	0.0286 KA relative to UGCAUGU
B3	0.0326 KA relative to UGCAUGU
B4	0.0209 KA relative to UGCAUGU
B5	0.0135 KA relative to UGCAUGU
B6	0.036 KA relative to UGCAUGU
B7	0.0245 KA relative to UGCAUGU
B8	0.0404 KA relative to UGCAUGU
B9	0.035 KA relative to UGCAUGU
B10	0.0232 KA relative to UGCAUGU
B11	0.0169 KA relative to UGCAUGU
B12	0.0138 KA relative to UGCAUGU
